Laboratory results: PubChem BioAssay (NCATS)
Records with an inconclusive call do not appear. Unless noted, calls come from the whole dose curve; as a rule, active = well fitted curve in either direction with a large enough effect (not every such curve was filed as active); inconclusive = small, poorly fitted or top-dose-only effect, or another doubt; inactive = flat fitted curve, though single readings scatter.

Assays:
[1] = AP1 Signaling Pathway (AID 357); conditions: ME-180 AP-1-bla reporter, EGF-induced, beta-lactamase ratio, 5 h; at 17.2 µM (top of the series) unless noted;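 note: ME-180 reporter cells stimulated with EGF at its EC50 level; % is set by controls: 0 for no effect and ±100 for the full control effect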
Outline: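 In this screen, ME-180 cells in Opti-MEM with 0.5% dialyzed FBS received EC50 EGF and compound titrations for 5 h. AP-1 reporter beta-lactamase was detected via CCF4 ratio, giving AC50 for positive and negative modulators.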

[2] = Stat Signaling Pathway (AID 446); conditions: ME-180 (cervical carcinoma) SIE beta-lactamase reporter, IL-6 stimulated, 5 h; at 17.2 µM (top of the series) unless noted;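 note: ME-180 cervical cancer cells given 40 pM IL-6 alongside compound; SIE-controlled beta-lactamase reporter measured as 460/530 nm FRET emission ratio; % is set by controls: 0 for no effect and ±100 for the full control effect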
Outline: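 FRET read-out (405 nm excitation, 460/530 nm emission) of a beta-lactamase reporter under a STAT-inducible element in ME-180 cervical carcinoma cells. Cells with compound receive 40 pM IL-6 for 5 h. Values are normalised to AC90 stimulation and AC90 JAK-inhibitor controls.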

[3] = target: Glucocorticoid receptor (Homo sapiens) (UniProt P04150); experiment: GR-GFP Redistribution (AID 450;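 active = compounds whose dose series gives a full or clear partial fitted curve of increased nuclear translocation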; note: potency is the fitted concentration of half-maximal effect)
Sequence of Glucocorticoid receptor (Homo sapiens) (P04150 whole entry, looked up): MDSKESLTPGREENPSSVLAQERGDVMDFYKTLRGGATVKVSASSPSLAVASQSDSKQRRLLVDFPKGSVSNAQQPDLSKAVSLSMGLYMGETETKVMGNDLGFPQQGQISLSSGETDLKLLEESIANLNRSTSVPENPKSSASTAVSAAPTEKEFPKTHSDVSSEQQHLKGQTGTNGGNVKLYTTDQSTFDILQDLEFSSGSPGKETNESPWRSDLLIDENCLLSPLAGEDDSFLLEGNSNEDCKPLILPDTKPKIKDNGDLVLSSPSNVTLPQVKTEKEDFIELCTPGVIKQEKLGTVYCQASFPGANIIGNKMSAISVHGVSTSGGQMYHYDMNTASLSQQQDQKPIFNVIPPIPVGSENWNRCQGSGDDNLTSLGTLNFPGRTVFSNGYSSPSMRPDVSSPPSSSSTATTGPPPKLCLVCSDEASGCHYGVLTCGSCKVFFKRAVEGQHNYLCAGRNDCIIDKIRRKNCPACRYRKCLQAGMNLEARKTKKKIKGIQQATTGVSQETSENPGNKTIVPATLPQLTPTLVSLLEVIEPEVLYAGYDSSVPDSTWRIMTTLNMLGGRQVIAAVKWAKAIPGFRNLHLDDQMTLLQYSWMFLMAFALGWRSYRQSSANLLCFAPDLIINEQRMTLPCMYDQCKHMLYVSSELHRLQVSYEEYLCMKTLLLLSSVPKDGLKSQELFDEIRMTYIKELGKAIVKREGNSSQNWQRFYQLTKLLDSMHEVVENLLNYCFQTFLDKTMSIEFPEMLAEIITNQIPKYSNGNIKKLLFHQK

Cc1cc(C)n(-c2nnc(C)n2/N=C/c2ccccc2F)n1
inactive: activity change, negative = inhibition [1] 8.65% | activity, negative = inhibition [2] 18% | Potency [3] > 20.6 µM

COc1ccc(C2NC(=O)NC(O)(C(F)(F)F)C2C(=O)c2ccc(F)cc2)cc1 (stereo not given)
inactive: activity change, negative = inhibition [1] -8.86% | activity, negative = inhibition [2] -0.989% | Potency [3] > 20.6 µM

CC1(C)Cc2c(c(N3CCCCC3)[nH]c(=S)c2C#N)CS1
inactive: activity change, negative = inhibition [1] 3.57% | activity, negative = inhibition [2] -3.22% | Potency [3] > 20.6 µM

CN1CCN(CC(=O)Nc2nc(-c3ccccc3)cs2)CC1
inactive: activity change, negative = inhibition [1] 9.16% | activity, negative = inhibition [2] -4.84% | Potency [3] > 20.6 µM

COc1ccc(CSC2=NCCN2)cc1Cl
inactive: activity change, negative = inhibition [1] 15.6% | activity, negative = inhibition [2] 8.84% | Potency [3] > 20.6 µM

COCCCNc1nc(-c2ccncc2)nc2ccccc12
inactive: activity change, negative = inhibition [1] -12.4% | activity, negative = inhibition [2] -12.9% | Potency [3] > 20.6 µM

Cn1c(=O)c2c(nc(SCCN3CCCCC3)n2Cc2ccc(Cl)cc2)n(C)c1=O
inactive: activity change, negative = inhibition [1] 11.2% | activity, negative = inhibition [2] -9.94% | Potency [3] > 20.6 µM

COc1cc([C@@H]2[C@H]3CNCC=C3C(C#N)=C(N)C2(C#N)C#N)ccc1OC(C)C
inactive: activity change, negative = inhibition [1] 14% | activity, negative = inhibition [2] 10.8% | Potency [3] > 20.6 µM

Cc1c(CCC#N)c(N2CCN(C3CCCCC3)CC2)n2c(nc3ccccc32)c1C#N
inactive: activity change, negative = inhibition [1] -16.9% | activity, negative = inhibition [2] 9.87% | Potency [3] > 20.6 µM

CCCOc1ccc(C(C)=O)cc1CSCCC#N
inactive: activity change, negative = inhibition [1] -12.7% | activity, negative = inhibition [2] 85.5% | Potency [3] > 20.6 µM

CCCCCCCCCCCCCCCC(O)C(N)CO (stereo not given)
inactive: activity change, negative = inhibition [1] -23.5% | activity, negative = inhibition [2] 7.16% | Potency [3] > 20.6 µM

O=C(CCN1C(=O)c2ccccc2C1=O)OCN1C(=O)c2ccccc2C1=O
inactive: activity change, negative = inhibition [1] 5.65% | activity, negative = inhibition [2] -0.962% | Potency [3] > 20.6 µM

C=CC[N+](C)(C)CCCNC(=O)/C=N/O
inactive: activity change, negative = inhibition [1] 6.86% | activity, negative = inhibition [2] 4.74% | Potency [3] > 20.6 µM

COc1ccc(C2/C(=C(\O)c3ccc4c(c3)OCCO4)C(=O)C(=O)N2CCCN(C)C)cc1 (stereo not given)
inactive: activity change, negative = inhibition [1] 8.31% | activity, negative = inhibition [2] 2.89% | Potency [3] > 20.6 µM

CCCCCCOc1ccc(C(=O)n2cnc(N)n2)cc1
inactive: activity change, negative = inhibition [1] -12.8% | activity, negative = inhibition [2] 27.4% | Potency [3] > 20.6 µM
